An excerpt weighted towards active compounds, which were near 2.2% of everything screened.
HepG2 tox – counter-screen for TGF-b inhibitors: cytotoxicity in HepG2 cells; HepG2 CAGA-GFP viability, ATP luminescence, 18 h; Potency, µM (top dose mostly 46.1 µM), for the others: at the top dose activity change, negative = cytotoxicity, usual class: cytotoxic; actives 0.76% (n = 410,000); also: potency is read from the fitted curve at half-maximal effect
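HepG2 CAGA-GFP cells (1000/well, DMEM with 1% FBS) received compound, then TGF-beta at 500 pg/mL final, and were incubated 18 hours at 37 degrees C. Viability was read by CellTiter-Glo luminescence. Media-only wells were set as complete cell-killing and DMSO as no toxicity.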
ATXN viability – cell viability loss in ATXN counter-screen; AID 651635; S2 cells (HEK-293 line with an ATXN2-luciferase reporter) viability, CellTiter-Fluor protease fluorescence, 24 h; Potency, µM (series often up to 56.7 µM), most hits filed as cytotoxic; actives 0.49% (n = 400,000); also: potency is read from the fitted curve at half-maximal effect; nearly all actives have a fitted effect of over 40% in size
mIDH1 inhibitor – blocks human mutant IDH1 R132H enzyme; O75874; IDH1-R132H enzyme, NADPH consumption, diaphorase/resazurin fluorescence; Potency, µM (doses to about 76.6 µM), without a hit: top-dose activity change, negative = inhibition, actives largely listed as inhibitors; actives 0.093% (n = 390,000); also: potency is read from the fitted curve at half-maximal effect; % is scaled to controls: 0 for no effect and ±100 for the full control effect; nearly all actives have a fitted effect of over 65% in size
Target sequence (O75874 whole entry R132H, stated change not applied): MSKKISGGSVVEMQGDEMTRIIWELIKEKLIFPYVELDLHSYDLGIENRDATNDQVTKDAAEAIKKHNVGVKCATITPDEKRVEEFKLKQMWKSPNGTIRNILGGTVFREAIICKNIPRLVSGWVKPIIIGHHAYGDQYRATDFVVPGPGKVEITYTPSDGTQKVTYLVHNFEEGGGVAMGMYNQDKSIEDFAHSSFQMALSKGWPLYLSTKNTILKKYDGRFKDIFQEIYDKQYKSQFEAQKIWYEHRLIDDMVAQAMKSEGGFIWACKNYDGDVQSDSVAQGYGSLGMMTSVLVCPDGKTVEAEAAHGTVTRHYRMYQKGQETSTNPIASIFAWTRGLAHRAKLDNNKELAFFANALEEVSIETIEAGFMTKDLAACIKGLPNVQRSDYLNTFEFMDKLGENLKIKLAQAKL
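IDH1-R132H (0.5 ug/mL dispensed) in pH 7.5 Tris buffer was preincubated 30 min with compound, then given a substrate mix of 0.016 mM NADPH and 2 mM alpha-KG for 80 min at room temperature; remaining NADPH was read by diaphorase/resazurin fluorescence.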
TGFb inhibitor – blocks TGF-b signaling | HepG2 CAGA-GFP TGF-b/SMAD3 reporter, GFP fluorescence, 18 h; TGF-beta stimulated, 500 pg/mL final | Potency, µM (titrated, usually from 46.1 µM), inactives show at the top dose activity, negative = inhibition, usual class: inhibitors | actives 1.2% (n = 410,000) | AID 588855; also: potency is read from the fitted curve at half-maximal effect; % is scaled to controls: 0 for no effect and ±100 for the full control effect; nearly all actives have a fitted effect of over 65% in size
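Using HEPG2 CAGA-GFP reporter cells at 1000 cells/well, we pinned test compounds, stimulated with recombinant TGF-beta (500 pg/mL final) and measured total well GFP after 18 h.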
ATXN2 expr inh – inhibitors of ATXN2 expression | actives 0.72% (n = 360,000) | Potency, µM (doses to about 57 µM), without a hit: at the highest dose activity change, negative = inhibition, actives largely listed as inhibitors | AID 1745845 | HEK-293 ATXN2-luciferase reporter, luminescence, 24 h; also: potency is read from the fitted curve at half-maximal effect; % is scaled to controls: 0 for no effect and ±100 for the full control effect; nearly all actives have a fitted effect of over 55% in size
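qHTS (up to 57 uM final) was run with 24 h compound exposure of reporter cells at 37 °C. Each well was multiplexed: SteadyGlo luminescence measured ATXN2-luciferase expression after a fluorogenic Gly-Phe-AFC viability readout (25 uM final).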
LDHA inh – LDHA (human) enzyme inhibition. purified LDHA, NADH/diaphorase-resazurin fluorescence; active compounds read low. activity change, % (values are at about 110 or 230 µM). actives 0.15% (n = 480,000). AID 1347041; in the data active = activity change below about -30%; inconclusive = mostly about -25% to -30%;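 also: plate controls were DMSO wells for no effect and wells without enzyme for full effect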
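Human LDH5 at 2 nM final in Tris HCl pH 7.4 with 0.06 mM NADH and 0.2 mM pyruvate, reacted 5 minutes at room temperature. Remaining NADH coupled via diaphorase/resazurin; resorufin fluorescence read at 0 and 20 minutes, normalized to enzyme-free and DMSO wells.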
IDH1 autofl – autofluorescence interference, mutant IDH1 hit counter-screen; shares compounds with mIDH1 inhibitor; Resorufin detection reagent fluorescence interference, cell-free; inhibition of signal, % at 51.2 µM; 750 tested, under 10 active;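 also: 0% = wells with normal resorufin and full inhibition = wells lacking resorufin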
WT IDH1 inh – wild-type IDH1 (human) inhibition counterscreen | AID 623995 | shares compounds with mIDH1 inhibitor | Potency, µM (series often up to 115 µM), for the others: at the top dose activity change, negative = inhibition, usual class: inhibitors | actives 9% (n = 750) | WT IDH1 enzyme, NADPH diaphorase/resazurin fluorescence;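 also: potency is read from the fitted curve at half-maximal effect; 0% = full WT IDH1 enzyme control and full inhibition = no enzyme wells; nearly all actives have a fitted effect of over 55% in size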
Target sequence (O75874 whole entry, looked up): as the sequence (O75874 whole entry R132H, stated change not applied) above, with H132R counted along it
IDH1 R132H conf – mutant IDH1 (human) inhibition, confirmed; IDH1 R132H enzyme, NADPH diaphorase/resazurin fluorescence; Potency, µM (doses to about 76.6 µM), for the others: top-dose activity change, negative = inhibition, usual class: inhibitors; shares compounds with mIDH1 inhibitor; actives 83% (n = 750); AID 624002; also: potency is read from the fitted curve at half-maximal effect; nearly all actives have a fitted effect of over 50% in size
* hit, by the source's call. Unless noted, calls follow the shape of the dose curve; as a rule, active = well fitted curve in the direction sought with a large enough effect; inconclusive = small, poorly fitted or top-dose-only effect, or another doubt; inactive = no such curve, though single readings can be large; an effect the other way counts as inactive or inconclusive.

`O=C(/C=C/c1ccc(F)cc1)Nc1cc(S(=O)(=O)N2CCOCC2)ccc1N1CCOCC1` gave HepG2 tox -10%, ATXN viability inactive, mIDH1 inhibitor -12%, TGFb inhibitor -5% and LDHA inh -11.
For O=C(O)CC(NC(=O)Cc1ccc(Cl)cc1)c1ccc(F)cc1 (configuration not stated) the results were LDHA inh -6.
Screening CCO[C@@H]1OC(C(=O)Nc2ccccc2)=C[C@H](c2ccc(C(F)(F)F)cc2)[C@H]1CCCO returned HepG2 tox -17%, ATXN viability inconclusive, mIDH1 inhibitor inconclusive, TGFb inhibitor inconclusive, ATXN2 expr inh inconclusive, LDHA inh 0, IDH1 autofl -4, WT IDH1 inh -4% and IDH1 R132H conf 22µM*.
For CC(C)c1ccc(NC2CCCN(C(=O)c3ccc(N4CCOCC4)cc3)C2)cc1 (configuration not stated) the results were HepG2 tox 0%, ATXN viability inactive, mIDH1 inhibitor 45µM*, TGFb inhibitor -21%, ATXN2 expr inh -19%, LDHA inh 7, IDH1 autofl -9, WT IDH1 inh -4% and IDH1 R132H conf 20µM*.
`CCOc1ccccc1/C=N/n1nnnc1N` gave HepG2 tox 1%, ATXN viability inactive, mIDH1 inhibitor -10%, TGFb inhibitor 13%, ATXN2 expr inh 1% and LDHA inh -6.
For O=C(CSc1nc2nc(-c3cccs3)cc(C(F)(F)F)c2c(=O)[nH]1)Nc1ccc(F)c(F)c1 the results were HepG2 tox -54%, ATXN viability inactive, mIDH1 inhibitor inconclusive, TGFb inhibitor inconclusive, ATXN2 expr inh inconclusive, LDHA inh -10, IDH1 autofl 6, WT IDH1 inh inconclusive and IDH1 R132H conf 45µM*.
CC(C)(C)c1cc(CP(=O)(c2ccccc2)c2ccccc2)cc(C(C)(C)C)c1O was read as HepG2 tox -83%, mIDH1 inhibitor inconclusive, TGFb inhibitor inconclusive, LDHA inh 2, IDH1 autofl -1, WT IDH1 inh -3% and IDH1 R132H conf 28µM*.
Cc1c(OC(C(=O)O)c2ccccc2)ccc2c(-c3ccccc3)cc(=O)oc12 (configuration not stated) was read as HepG2 tox -13%, ATXN viability inactive, mIDH1 inhibitor inconclusive, TGFb inhibitor 1%, ATXN2 expr inh -9%, LDHA inh -5, IDH1 autofl 6, WT IDH1 inh -7% and IDH1 R132H conf 13µM*.
For COc1ccc(/C=C/C(=O)O)cc1S(=O)(=O)N1CCC(Cc2ccccc2)CC1 the results were HepG2 tox -10%, ATXN viability inactive, mIDH1 inhibitor 15%, TGFb inhibitor -4%, ATXN2 expr inh -7% and LDHA inh -10.
`CCCCCCCOc1ccc(C2C3=C(CC(C)(C)CC3=O)OC3=C2C(=O)CC(C)(C)C3)cc1` gave LDHA inh -3.
`CCOc1cc(C2c3c(-c4ccccc4O)n[nH]c3C(=O)N2CCc2ccccc2)ccc1O` (configuration not stated) gave HepG2 tox -50%, mIDH1 inhibitor inconclusive, TGFb inhibitor inconclusive, LDHA inh -9, IDH1 autofl -3, WT IDH1 inh 9% and IDH1 R132H conf inconclusive.
CCOC(=O)c1sc2nc(CSc3ccccc3)nc(N3CCC(C(N)=O)CC3)c2c1C was read as HepG2 tox -27%, ATXN viability inconclusive, mIDH1 inhibitor -8%, TGFb inhibitor inconclusive, ATXN2 expr inh inconclusive and LDHA inh 0.
For CC(C)c1ccc(C2c3c(-c4ccccc4O)n[nH]c3C(=O)N2Cc2ccncc2)cc1 (configuration not stated) the results were HepG2 tox -54%, ATXN viability 32µM*, mIDH1 inhibitor 16µM*, TGFb inhibitor inconclusive, ATXN2 expr inh -8%, LDHA inh -7, IDH1 autofl -14, WT IDH1 inh -4% and IDH1 R132H conf 22µM*.
CCOc1cccc(C(c2c[nH]c3ccccc23)c2c[nH]c3ccccc23)c1O was read as LDHA inh -23.
`O=C(O)c1ccc(N2C(=O)c3[nH]nc(-c4ccccc4)c3C2c2cccc(F)c2)cc1` (configuration not stated) gave HepG2 tox -8%, ATXN viability inactive, mIDH1 inhibitor inconclusive, TGFb inhibitor -19%, ATXN2 expr inh -1%, LDHA inh -6, IDH1 autofl -5, WT IDH1 inh -18% and IDH1 R132H conf 32µM*.
For NNC(=O)c1csc(Cc2c(Cl)sc3ccc(Cl)cc23)n1 the results were HepG2 tox -10%, ATXN viability inactive, mIDH1 inhibitor 52µM*, TGFb inhibitor 15%, ATXN2 expr inh -10%, LDHA inh -3, IDH1 autofl 6, WT IDH1 inh 14% and IDH1 R132H conf -11%.
Screening CCCCC(NC(=O)CCc1c(C)c2cc3c4c(oc3c(C)c2oc1=O)CCCC4)C(=O)O (configuration not stated) returned HepG2 tox -8%, ATXN viability inactive, mIDH1 inhibitor 46µM*, TGFb inhibitor -19%, ATXN2 expr inh -20%, LDHA inh 0, IDH1 autofl -8, WT IDH1 inh -7% and IDH1 R132H conf 25µM*.
Screening O=C(O)c1ccc(N2C(=O)c3[nH]nc(-c4ccccc4)c3C2c2ccccc2)cc1 (configuration not stated) returned HepG2 tox -13%, ATXN viability inactive, mIDH1 inhibitor -9%, TGFb inhibitor 8%, ATXN2 expr inh 7% and LDHA inh -13.

Screening data from PubChem.
